# Source: PubChem BioAssay AID602179 (National Center for Advancing Translational Sciences (NCATS), 2012)
# The whole screen tested about 390,000 compounds, of which about 360 (0.092%) were called active. For the sample, actives were picked, then their nearest neighbours and some compounds at random. Unmarked numbers belong to inactive results. Calls follow the shape of the dose curve; as a rule, active = well fitted inhibition curve with a large enough effect; inconclusive = small, poorly fitted or top-dose-only effect; inactive = no such curve, though single readings can be large or run the other way.
# Target: Isocitrate dehydrogenase [NADP] cytoplasmic (Homo sapiens) (UniProt O75874)
# Sequence (O75874 whole entry R132H, change not shown): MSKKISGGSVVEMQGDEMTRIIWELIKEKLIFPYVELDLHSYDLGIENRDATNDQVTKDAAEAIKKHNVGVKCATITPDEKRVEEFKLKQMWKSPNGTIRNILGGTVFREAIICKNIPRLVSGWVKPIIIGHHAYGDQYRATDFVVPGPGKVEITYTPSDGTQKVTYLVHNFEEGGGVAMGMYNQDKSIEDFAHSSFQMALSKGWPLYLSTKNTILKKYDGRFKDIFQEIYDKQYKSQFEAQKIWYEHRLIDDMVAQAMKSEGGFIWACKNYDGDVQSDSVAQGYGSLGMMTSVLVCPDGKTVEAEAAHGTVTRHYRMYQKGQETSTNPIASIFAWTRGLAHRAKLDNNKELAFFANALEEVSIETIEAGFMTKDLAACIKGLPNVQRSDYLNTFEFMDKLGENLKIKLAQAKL
# Test: qHTS for Inhibitors of mutant isocitrate dehydrogenase 1 (IDH1): qHTS; also: nearly all actives have a fitted effect of over 65% in size
# Conditions: IDH1-R132H enzyme, NADPH consumption, diaphorase/resazurin fluorescence; series mostly up to 76.6 µM; activity change, negative = inhibition: at the top concentration
# Source text: Unbiased genomic sequencing for 22 glioma genomes found recurrent mutation of isocitrate dehydrogenase 1 (IDH1) on chromosome 2q33-a gene encoding the cytosolic isoform of IIDH1associated with the tricarboxylic acid cycle (TCA) that catalyzes the oxidative decarboxylation of isocitrate, yielding alpha-ketoglutarate and CO2 via NADP+ to NADPH conversion. Subsequent studies confirmed the recurrent IDH mutations in up to 70% of secondary gliomas and in 10% of AML cases. […] This in effect defines IDH1 as an oncogene, and provides an extraordinary opportunity to discover chemical probes against mutant IDH1 that may translate into much needed new therapies for glioma and AML patients. […] NIH Chemical Genomics Center [NCGC] NIH Molecular Libraries Probe Centers Network [MLPCN] MLPCN Grant: DA032129 Assay Submitter (PI): Lenny Dang, Agios Pharmaceuticals
# IDH1-R132H (0.5 ug/mL) was dispensed into black, solid-bottom 1536-well plates at 3 uL/well in 20 mM Tris-HCl (pH 7.5), 150 mM NaCl, 10 mM MgCl2, 4 mM beta-ME, and 0.05% protease-free BSA. Then, 23 nL of compounds or DMSO were delivered to each well using a pin tool. A pre-read was run on the Viewlux to identify fluorescent compounds (540 nm excitation filter, 598 nm emission filter, bodipy mirror and 2 second exposure). After 30 minutes of incubation with compound, 3 uL of substrate mix were dispensed (0.016 mM NADPH, 2 mM alpha-KG, 20 mM Tris-HCl (pH 7.5), 150 mM NaCl, 10 mM MgCl2, and 0.05% protease-free BSA). Plates were spun for 1 min at 1000xg and incubated at room temperature for 80 min. Then 1.5 uL of each detection reagent component for the coupling system were added (0.12 mg/mL diaphorase and 0.072 mM resazurin, each in 20 mM Tris-HCl (pH 7.5), 150 mM NaCl, 10 mM MgCl2, and 0.05% protease-free BSA ) The protein, substrate and two detection components were maintained at 4 °C throughout the screen. Additionally, the substrate and resazurin reagents were protected from light. The plates were measured on an Envision plate reader for fluorescence signal using a 540 nm excitation filter and 590 nm emission filter with 10 flashes. 1x and 0x (no-enzyme) IDH1-R132H enzyme control were used to normalize %Activity of identified inhibitors; 0x enzyme values corresponded to 100% Activity (full inhibition), while 1x IDH1-R132H enzyme values were used to normalize 0%Activity (no inhibition). Concentration-response curves were fitted to the signals arising from the resulting fluorescence. The concentration-effect curves were then classified based on curve quality (r2), response magnitude and degree of measured activity, and compounds were subsequently categorized based on their curve class. […] Keywords: isocitrate dehydrogenase, IDH1, IDH1-R132H, MLSMR, MLPCN, NIH Roadmap, qHTS, NCGC
# % is scaled to controls: 0 for no effect and ±100 for the full control effect; potency is read from the fitted curve at half-maximal effect.
SMILES,"activity change, negative = inhibition [%]",Potency
CCNS(=O)(=O)c1ccc(NC(=O)CSc2nc(-c3ccco3)cc(C(F)(F)F)n2)cc1,-11.6,–
CC1CN(C(=O)N2CCC(C(=O)NCc3cccs3)CC2)c2ccccc2O1 (stereo not drawn),13.4,–
COc1ccccc1CCNC(=O)c1cccn1-c1nnc(N2CCCCC2)s1,13.2,–
CCOC(=O)c1ccc(NC(=O)Cn2c(=O)n(-c3ccc(C)cc3)c(=O)c3c2cnn3C)cc1,0,–
O=C(c1ccccc1F)N1CCC(c2nc3c(nnn3Cc3cccc(F)c3)c(=O)[nH]2)CC1,7.98,–
COc1cccc(-c2nc(CS(=O)(=O)CC(=O)N3CCN(c4cc(C)ccc4C)CC3)c(C)o2)c1,-8.51,–
COc1ccc(NC(=O)Cn2cc(C(=O)c3ccncc3)c(=O)c3cc(C)ccc32)cc1Cl,-15.1,–
Cn1c(=O)nc2n(-c3ccc(Br)cc3)c3cccc(Cl)c3cc-2c1=O,-1.36,–
Cn1ccc2cc(S(=O)(=O)N3CCCC(C(=O)NCc4ccccc4F)C3)ccc21 (stereo not drawn),-13.5,–
COc1ccc(CNC(=O)c2cc3c(s2)-c2ccccc2OC3)cc1,7.22,–
Cc1ccc(O)c(NC(=O)c2cc(-c3ccc(F)cc3)no2)c1,0,–
CCOc1ccc(Nc2nc3c(S(=O)(=O)c4cccc(Cl)c4)nnn3c3ccsc23)cc1,11.3,–
Cc1nn(-c2ccc(N3CCCCC3)nn2)c(C)c1CCC(=O)NCc1ccccc1F,0,–
COc1ccccc1NC(=O)C1=C(C)Nc2nc(SCC(=O)c3ccc(C)cc3)nn2C1c1ccccc1C (stereo not drawn),9.04,–
CCN(CCCNC(=O)c1cc2cc3cc(OC)ccc3nc2s1)c1ccccc1,3.91,–
Cc1ccc2nc(-c3ccc(C)c(NC(=O)Cc4ccccc4)c3)oc2c1,4.91,–
COc1ccccc1OCCCn1c(-c2ccc(Cl)cc2)nc2ccccc2c1=O,-10.3,–
CCOC(=O)c1cccc(NC(=O)Cn2cnc3nc4c(cc3c2=O)CCCC4)c1,-4.55,–
CCCNc1ncnc2c1c(-c1ccccc1)cn2-c1ccc(OCC)cc1,–,28.2 µM (active)
O=C(C1COc2ccccc2O1)N(Cc1cccnc1)c1nc2c(F)cc(F)cc2s1 (stereo not drawn),0,–
N#Cc1ccc(-c2cccs2)nc1SCc1ccc(Br)cc1,-10.1,–
Cc1ccccc1CCNC(=O)C1CCN(c2nc3ccccc3nc2C(F)(F)F)CC1,4.43,–
CCn1cc(C(=O)N(C)Cc2ccccc2)c(=O)c2cc(S(=O)(=O)N3CCCCCC3)ccc21,3.18,–
CCCCc1nn2c(=O)cc(COC(=O)c3ccccc3NC(=O)C(C)(C)C)nc2s1,-4.52,–

SMILES,"activity change, negative = inhibition [%]",Potency
NC(=O)CSc1nc2c(oc3ccccc32)c(=O)n1Cc1ccccc1,14.4,–
CCOC(=O)C1CCN(c2ncnc3c2c(-c2ccccc2)cn3-c2ccc(C)cc2)CC1,1.59,–
CN(CC(=O)Nc1cccc(C(F)(F)F)c1)S(=O)(=O)c1cccs1,2.99,–
COC(=O)c1cc(S(=O)(=O)N2CCN(c3cc(Cl)ccc3C)CC2)c[nH]1,-12.5,–
COc1cc2c(-c3ccc4c(c3)OCO4)c(-c3ccsc3)oc(=O)c2cc1OC,–,10 µM (active)
Cc1ccc(-n2ncc3c(N4CCC(C(N)=O)CC4)ncnc32)cc1,-7.51,–
Cc1cc(Cl)ccc1NC(=O)Cc1ccc(NC(=O)N2CCCCc3ccccc32)cc1,-7.17,–
COc1ccc(-c2onc(C)c2C)cc1S(=O)(=O)NCC1CCN(Cc2cccc(F)c2)CC1,1.7,–
Cc1ccc(C)c(Cn2c(C)c(CNCc3ccc(F)cc3)c(C(=O)O)c2C)c1,-3.26,–
CCOC(=O)c1c(S(=O)(=O)NCC(=O)Nc2ccc(Cl)c(C(F)(F)F)c2)c(C)n(C)c1C,0.73,–
Cc1nc2sc(C)c(C)n2c(=O)c1S(=O)(=O)NCCc1ccc(Cl)cc1,6.87,–
O=S(=O)(c1ccc(Br)cc1)c1nnn2c1nc(N1CCOCC1)c1sccc12,7.56,–
COC(=O)c1c(-c2ccsc2)oc2ccc(-c3cc(OC)c(OC)c(OC)c3)cc12,18.5,–
CCC(=O)N1CCc2cc(S(=O)(=O)NCCC(=O)Nc3cccc(C)c3C)ccc21,0,–
CCOc1ccc2nc(N3CCC(C(=O)Nc4cc(C)ccc4C)CC3)sc2c1,-5.67,–
O=C(C1CC1)N1CCc2cc(Br)cc(S(=O)(=O)N3CCN(c4ccccc4F)CC3)c21,-11,–
COc1ccc(CNC(=O)CCc2c(C)nn(-c3ccc(N4CCCC4)nn3)c2C)cc1,-5.82,–
O=C(COc1ccc(Cl)cc1)Nc1ccccc1OCc1cc(=O)n2ccccc2n1,-3.61,–
COC(=O)c1cc(NC(=O)c2cnc(SC)nc2-c2ccccc2)cc(C(=O)OC)c1,1.46,–
O=C(CN1c2ccccc2S(=O)(=O)c2ccccc21)Nc1cccc(C(F)(F)F)c1,-11.9,–
COc1ccc(CNC(=O)COC(=O)C2=Cc3ccccc3OC2)cc1,–,52.1 µM (active)
CSc1ncc(C(=O)NCc2ccccc2Cl)c(C(F)(F)F)n1,-6.99,–
CCCCOc1ccc(CN2C(=O)C(=O)c3cc(Br)cc(C)c32)cc1OC,–,28.2 µM (active)
COc1cccc(CC(=O)OCC(=O)NCc2ccc3c(c2)OCO3)c1,-1.17,–
